Compounds with a hit are over-represented: about 0.77% of the library has one in this group of screens.
KAT2A inh – inhibitors of human GCN5L2 histone acetyltransferase. AID 504327. 0.21% of 390,000 active. GCN5L2 HAT assay, ThioGlo1 CoA-SH fluorescence. Q92830. Potency, µM (series often up to 58.9 µM), for the others: at the highest dose activity change, negative = inhibition, usual class: inhibitors; further: potency means the concentration at half of the fitted maximal effect; on the % scale 0 is the no-effect control and ±100 the full control effect
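ThioGlo1-coupled HAT assay: 20nM GCN5L2, 70uM acetyl-CoA, 75uM H3(1-25) peptide, pH 7.5. Fluorescence read at 340/540nm at start and after 20 min at room temperature.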
Vif-A3F inh – inhibitors of Vif-A3F interaction; 0.2% of 390,000 active; HeLa A3F-eYFP + Vif (tagged APOBEC3F with the HIV-1 protein that degrades it), YFP fluorescence increase; Potency, µM (titrated, usually from 46.1 µM), without a hit: top-dose activity, negative = active; AID 602313; further: potency means the concentration at half of the fitted maximal effect; % of control where 0% means no effect; nearly all actives have a fitted effect of over 65% in size
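HeLa cells stably expressing A3F-eYFP plus Vif, plated and incubated overnight at 37 deg C, then exposed to compounds overnight at 37 deg C. Blocked degradation read as raised yellow fluorescence (Ex 488/Em 500-530).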
IL-2 act – activators of IL-2; IL-2 activation reporter assay, cell-based qHTS; stimulated with anti-CD3/CD4/CD28 beads; in transgenic mouse T cells; activation, % (series mostly up to about 46 µM); 0.065% of 360,000 active; AID 652025; in the data active means activation above about 50%; inconclusive means mostly about 30% to 49%; further: 0% is about no effect
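Screening format: compound pinned onto unstimulated transgenic mouse T cells, 60 min incubation, then anti-CD3/anti-CD4/anti-CD28 bead stimulation for 18 hours at 37 degrees C, followed by EGFP and DsRed detection.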
PKM2 act – PKM2 (human) enzyme activation | purified PKM2, Kinase-Glo ATP luminescence, activation; response scale: 0% is enzyme alone, no compound | Potency, µM (titrated, usually from 57.5 µM), without a hit: top-dose activation, hits mostly activators | 0.34% of 260,000 active; further: potency means the concentration at half of the fitted maximal effect; on the % scale 0 is the no-effect control and ±100 the full control effect; nearly all actives have a fitted effect of over 55% in size
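Purified hPK-M2 (>95%) run at intermediate activity with 0.1 mM ADP and 0.5 mM PEP in 50 mM imidazole pH 7.2, KCl, MgCl2; 1 h room temperature. ATP formed read by Kinase-Glo luminescence; normalized to uninhibited and no-enzyme controls.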
RGS12 GoLoco inh – RGS12 GoLoco-Gai1 interaction inhibition; P63096; Gai1:RGS12 GoLoco peptide FP, rhodamine, 10 min; Potency, µM (highest dose often 61.6 µM), inactives show at the top dose activity, negative = inhibition, actives largely listed as inhibitors; 0.44% of 230,000 active; active means well fitted inhibition curve with a large enough effect, not every such curve was filed as active; inactive means no such curve, though single readings can be large or run the other way; further: potency means the concentration at half of the fitted maximal effect; on the % scale 0 is the no-effect control and ±100 the full control effect; nearly all actives have a fitted effect of over 30% in size
Target sequence (P63096 whole entry, looked up): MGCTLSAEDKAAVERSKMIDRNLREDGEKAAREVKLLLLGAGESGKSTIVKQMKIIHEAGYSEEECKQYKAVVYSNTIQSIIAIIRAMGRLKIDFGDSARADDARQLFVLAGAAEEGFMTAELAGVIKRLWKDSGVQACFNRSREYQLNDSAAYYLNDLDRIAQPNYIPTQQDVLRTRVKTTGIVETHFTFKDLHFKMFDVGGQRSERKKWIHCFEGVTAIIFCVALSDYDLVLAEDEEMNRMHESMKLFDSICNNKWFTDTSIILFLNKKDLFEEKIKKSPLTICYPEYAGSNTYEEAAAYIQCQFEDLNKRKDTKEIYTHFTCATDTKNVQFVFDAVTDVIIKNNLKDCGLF
Vif-A3G inh – blocks the Vif interaction with human APOBEC3G; HeLa A3G-eYFP + Vif (tagged APOBEC3G with the HIV-1 protein that degrades it), YFP fluorescence, overnight; Potency, µM (series often up to 46.1 µM), for inactives: at the highest dose activity, negative = active, actives largely listed as inhibitors; Q9HC16; AID 602310; 0.076% of 410,000 active; further: potency means the concentration at half of the fitted maximal effect; on the % scale 0 is the no-effect control and ±100 the full control effect; nearly all actives have a fitted effect of over 60% in size
Target sequence (Q9HC16 whole entry, looked up): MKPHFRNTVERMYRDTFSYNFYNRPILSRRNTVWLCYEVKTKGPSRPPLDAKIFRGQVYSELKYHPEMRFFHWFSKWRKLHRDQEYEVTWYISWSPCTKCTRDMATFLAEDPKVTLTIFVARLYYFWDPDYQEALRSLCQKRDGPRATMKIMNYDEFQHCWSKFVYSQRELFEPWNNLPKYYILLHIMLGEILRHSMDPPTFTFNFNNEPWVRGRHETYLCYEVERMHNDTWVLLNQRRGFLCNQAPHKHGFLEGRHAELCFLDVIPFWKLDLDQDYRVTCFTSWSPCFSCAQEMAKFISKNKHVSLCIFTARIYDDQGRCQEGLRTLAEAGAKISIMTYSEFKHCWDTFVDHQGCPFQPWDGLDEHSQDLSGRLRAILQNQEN
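Read-out is eYFP fluorescence (Ex 488/Em 500-530) from Vif-expressing HeLa A3G-eYFP cells; more signal means A3G escaped Vif-mediated degradation. Cells plated overnight, compound pinned in, incubated overnight at 37 deg C.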
* = called active by the depositor; ? = inconclusive; nt = no result shown; ! = repeats disagree. Unless noted, the call rests on the fitted dose curve; in most records, active means well fitted curve in the direction sought with a large enough effect; inconclusive means small, poorly fitted or top-dose-only effect, or another doubt; inactive means no such curve, though single readings can be large; an effect the other way counts as inactive or inconclusive.

SMILES	KAT2A inh	Vif-A3F inh	IL-2 act	PKM2 act	RGS12 GoLoco inh	Vif-A3G inh
CCCSc1nc2cc(C)c(C)cc2n1CC(O)CO (centres undefined)	-5.2%	-1.2%	1.7	0.2%	4.9%	0.1%
O=C(O)c1cccc(-c2nc3ccccc3[nH]2)c1	-5.7%	-4.4%	-1.8	-16.4%	-2.2%	2.5%
COc1cccc(N2C(=O)N(c3ccccc3Cl)C3CS(=O)(=O)CC32)c1 (centres undefined)	-4.5%	-18.0%	-3.4	-0.3%	-8.6%	1.4%
CC(C)[C@H](NC(=O)OC(C)(C)C)C(=O)N1CCC(C(=O)N[C@@H](C)C(=O)Nc2ccc(F)cc2)CC1	-0.1%	5.9%	-0.4	nt	nt	2.3%
O=C(Nc1cc(C(F)(F)F)ccc1-n1cncn1)c1ccc([N+](=O)[O-])o1	-2.8%	12.6µM*	-1.4	nt	nt	?
Nc1c(C(=O)C2CC2)sc2nc(-c3cccs3)cc(C(F)(F)F)c12	-5.3%	0.631µM*	24.7	0.6%	39.6%	-52.9%
Cc1c(F)cccc1NS(=O)(=O)c1ccc2c(c1)n(C)c(=O)c(=O)n2C	-2.7%	-25.4%	-4.8	0.708µM*	nt	-5.1%
COC(=O)c1cccc(-n2sc3ccccc3c2=O)c1	1.58µM*	-8.4%	-0.6	nt	nt	-4.3%
Clc1ccc(N=c2ssnc2Cl)cc1	14.1µM*	2.8%	-0.6	-30.0%	-2.1%	-5.7%
Cc1ccc2nc3sc(C(=O)NCc4ccco4)c(N)c3cc2c1	-3.9%	?	167.5*	13.5%	1.7%	-20.4%
CC(=O)OC1C2CCC1C([N+]1(C)CCCCC1)CC2 (centres undefined)	-18.4%	-9.1%	0.6	0.1%	14.1µM*	-3.7%
COc1cccc(N2CCN(Cc3nc4ccccc4c(=O)[nH]3)CC2)c1	9.0%	1.5%	-0.1	1.0%	1.2%	0.7%
CCOC(=O)c1nc2sc3c(c2c(=O)[nH]1)CCCC3	-6.3%	-2.4%	-2.8	3.8%	8.3%	1.5%
C1CNCCN1	4.9%	nt	nt	nt	6.7%	nt
C[N+]1(C2CCC3CCC2C3O)CCCC1 (centres undefined)	-15.9%	-0.4%	-1.4	-2.2%	15.8µM*	0.4%
CN1CCN(c2ncc3nc(-c4cc(F)cc(F)c4)c(=O)n(CCC#N)c3n2)CC1	25.1µM*	nt	nt	nt	-12.7%	nt
O=C(COc1ccc(F)cc1)NCC1(N2CCOCC2)CCCCC1	-4.7%	2.7%	0.5	nt	nt	0.2%
Cn1c2nc(=O)[nH]c(=O)c-2cc2ccccc21	nt	-12.8%	-0.1	nt	nt	4.2%
COc1cc(/C=C(\C#N)C(=O)Nc2nnc(C(F)(F)F)s2)ccc1OCc1ccc(C(F)(F)F)cc1C(F)(F)F	7.94µM*	nt	nt	nt	nt	nt
N#Cc1ccc(OCC(=O)N2CCN(S(=O)(=O)c3cccs3)CC2)cc1	-2.0%	3.5%	1.5	17.8µM*	3.3%	0.6%
Cc1cc2n(n1)C(c1ccccc1Cl)Nc1ccccc1-2 (centres undefined)	-2.5%	-5.6%	-3.1	17.8µM*	-1.8%	-17.4%
COc1ccc(C)cc1S(=O)(=O)Nc1cccc(-c2cn3cccnc3n2)c1	-11.5%	-5.7%	-0.7	1.2%	nt	-6.0%
CN(C)c1ccc(/C=C/c2nccc3ccccc23)cc1	nt	nt	nt	nt	nt	11.2µM*
CCOC(=O)C(C)Sc1ncnc2nc[nH]c12 (centres undefined)	-1.2%	-9.4%	-1.8	-1.7%	7.0%	0.3%
O=C(O)c1cccc(-n2cccc2C=C2C(=O)c3ccccc3C2=O)c1	-22.9%	-4.5%	0.1	2.2%	20.2%	0.2%
SMILES	KAT2A inh	Vif-A3F inh	IL-2 act	PKM2 act	RGS12 GoLoco inh	Vif-A3G inh
COCC(C)NC(=O)c1ccc2nc(-c3ccccc3)c(-c3ccccc3)nc2c1 (centres undefined)	-17.9%	5.6%	-0.9	1.7%	nt	-0.5%
CCOc1ccc2oc(C(=O)N(Cc3nnc(-c4ccccc4Cl)o3)C3CC3)c(C)c2c1	-4.6%	6.1%	-6.0	nt	nt	1.3%
CC(=O)N1CCc2ccc(S(=O)(=O)Nc3ccccc3Cl)cc21	13.4%	1.8%	0.0	12.6µM*	-6.5%	-4.4%
Nc1c(CO)nnn1-c1ccccc1	-1.4%	13.1%	-1.8	-1.2%	3.16µM*	1.2%
CC(=O)NC(c1cccs1)c1cc(F)c2cccnc2c1O (centres undefined)	?	10µM*	-0.5	nt	nt	?
COc1ccc(CNC(=O)N2CCN(S(=O)(=O)c3ccccc3)CC2)cc1	1.6%	-9.5%	-0.1	nt	nt	-1.0%
O=C(Nc1ccccc1)C1=C(O)CC(c2ccc(Cl)cc2)N2CCN=C12 (centres undefined)	-10.7%	5.6%	-0.5	17.8µM*	2.8%	-0.4%
COc1ccc(-n2ccc(=O)c3c2CCCC3=O)cc1	-1.1%	-2.8%	-0.7	28.2µM*	-0.3%	0.3%
C[N+]1(CCCCSc2ccc(O)cc2)CCCCC1	-6.7%	-2.9%	-3.5	-1.9%	0.631µM*	1.5%
Cc1noc(C)c1-c1nc(NCc2ccccc2)c2ccccc2n1	25.1µM*	nt	nt	nt	2.3%	nt
Cc1cc(C)c(NC(=O)Cn2c(=O)n(Cc3ccc(C(=O)NCc4ccco4)cc3)c(=O)c3sccc32)c(C)c1	?	?	nt	nt	nt	8.91µM*
O=S(=O)(NCc1cccnc1)c1cccn1-c1ncc(C(F)(F)F)cc1Cl	-0.4%	8.1%	-1.1	22.4µM*	-8.7%	-8.3%
O=C(NCCCn1ncc2ccccc21)c1cc(COc2c(F)cccc2F)on1	0.0%	-22.7%	0.1	5.8%	9.8%	-6.3%
O=C(c1ccccc1)N1CCc2[nH]nc(-c3ccccc3)c2C1	-16.4%	-5.7%	0.2	nt	nt	-0.7%
CN1C(=O)CCS(=O)(=O)C1c1ccc(Cl)c(Cl)c1 (centres undefined)	nt	0.1%	0.3	nt	nt	-3.8%
Cc1ccc(C)c(-n2nnnc2SCC(=O)c2ccc3c(c2)NC(=O)CO3)c1	-12.5%	-2.9%	-2.8	14.1µM*	20.4%	-3.8%
COc1ccc(N2CC(C(=O)N3CCN(C)CC3)CC2=O)cc1 (centres undefined)	0.7%	3.4%	1.3	nt	nt	0.1%
CC(=O)c1sc(NC(=O)c2cccc(C)c2)nc1C	-5.8%	8.8%	-0.3	-20.6%	9.3%	0.5%
COc1cc2ccc(=O)oc2cc1OCC(O)C(C)(C)O (centres undefined)	-29.7%	2.1%	1.2	-8.0%	5.0%	-1.4%
